target: ZNF721 DBD2 (Homo sapiens, UniProt Q8TF20-2 395-923); assay: HT-SELEX; 20 mM HEPES pH 7, 140 mM KCl, 5 mM NaCl, 1 mM K2HPO4, 2 mM MgSO4, 100 uM EGTA, ZnSO4, 0.1% Tween20; room temperature, 1 h; high values mean tight binding; conditions: protein: ivt; tags: eGFP (N-terminal); dsDNA, one strand shown
Procedure, shortened: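 A tagged transcription factor, either full-length or its DNA-binding-domain fragment, was made in HEK293 lysate or cell-free extract, immobilised on beads and incubated with a randomized 40-base DNA library for 1 h at room temperature in HEPES/KCl low-stringency buffer containing Tween20. Washed beads were heat-eluted, and the bound DNA was PCR-amplified over successive cycles and Illumina-sequenced at ~3 million 60 bp reads per sample. The binding signal is the relative k-mer count in selected reads, where a higher value means tighter binding.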

Sequence of ZNF721 DBD2 (Q8TF20 383-911): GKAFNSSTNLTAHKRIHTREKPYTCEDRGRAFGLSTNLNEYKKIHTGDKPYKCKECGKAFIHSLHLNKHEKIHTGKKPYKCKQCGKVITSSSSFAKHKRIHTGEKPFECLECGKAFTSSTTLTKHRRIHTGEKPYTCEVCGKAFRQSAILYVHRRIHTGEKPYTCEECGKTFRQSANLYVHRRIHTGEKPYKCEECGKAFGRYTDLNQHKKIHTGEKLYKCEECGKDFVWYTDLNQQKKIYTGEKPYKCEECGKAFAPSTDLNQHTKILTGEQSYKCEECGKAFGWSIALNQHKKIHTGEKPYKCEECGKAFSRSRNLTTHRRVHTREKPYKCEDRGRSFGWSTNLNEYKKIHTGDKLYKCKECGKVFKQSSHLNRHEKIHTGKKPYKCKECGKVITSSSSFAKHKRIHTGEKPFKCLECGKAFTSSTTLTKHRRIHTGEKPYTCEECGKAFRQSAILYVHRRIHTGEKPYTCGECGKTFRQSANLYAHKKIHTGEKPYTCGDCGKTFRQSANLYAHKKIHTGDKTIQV

Point of comparison: CCCCCCTCAC, binding signal 0.00443 relative 10-mer count. Against it:
- CCCCTCCCGC — higher, 0.00635 relative 10-mer count
- CAAAAAAAGC — higher, 0.0675 relative 10-mer count
- ATAGCTTCAT — lower, 0.00288 relative 10-mer count

— PMC13541613, “GHT-SELEX demonstrates unexpectedly high intrinsic sequence specificity and complex DNA binding of many human transcription factors”
